This note sets out measurements from PubChem BioAssay AID489036 (National Center for Advancing Translational Sciences (NCATS), 2010).

Structures are written as SMILES. Records with an inconclusive call do not appear. Calls of active or inactive are those of the source. Calls come from the whole dose curve; as a rule, active = well fitted inhibition curve with a large enough effect; inconclusive = small, poorly fitted or top-dose-only effect, or effect the other way; inactive = flat fitted curve, though single readings scatter.

The test in a line: VP16 selectivity assay for inhibitors of ROR gamma transcriptional activity. The note with it: Drosophila Schneider Gal4-VP16 UAS-luciferase reporter, 20 h; series mostly up to 92.2 µM. The source says: NIH Molecular Libraries Probe Production Network [MLPCN] NIH Chemical Genomics Center [NCGC] MLPCN Grant: R03 DA026211-01 Assay Provider: Dan Littman, New York University Assay Overview: The retinoic acid-related orphan receptor (ROR) gamma is a transcription factor that has a central role in the differentiation of Th17 cells, a subset of T helper cells that secrete the inflammatory cytokines IL-17, IL-17F, and IL-22. Th17 cells have been implicated in graft versus host disease, autoimmune disease and asthma. ROR gamma is induced in naive T helper cells in the presence of TGF-beta combined with IL-6, IL-21, or IL-23, and thereafter directs the expression of the Th17 lineage cytokines. […] Small molecule inhibitors that inhibit components common to the RORgt and VP16 assays, such as the Gal4 DNA binding domain or the UAS luciferase reporter, will be active in both assays and thus scored as nonspecific.
Assay Protocol Summary: For screening, 600 cells in 4 uL/well were dispensed into white solid 1536-well plates (Grenier) using a solenoid-based dispenser. […] After addition of 1.5 uL Photinus luciferase detection reagent, the plates were incubated 10 min at ambient temperature and then read by an ViewLux (Perkin Elmer) to detect luminescence.
(A reporter such as luciferase makes a cellular process visible.)

Turning to `CO[C@H]1[C@@H](O)CC(OC2[C@@H](O)CC(OC3[C@@H](O)C[C@H](OC4CC[C@@]5(C)C(CCC6C5CC(O)[C@]5(C)[C@H](C7=CC(=O)OC7)CCC65O)C4)O[C@@H]3C)O[C@@H]2C)O[C@@H]1C` (some centres not stated), the compound was called inactive.
For the compound `CC1OC(O[C@@H]2C(O)CC(O[C@@H]3C(O)C[C@@H](OC4CC[C@@]5(C)C6CC[C@]7(C)C(C8=CC(=O)OC8)C(O)C[C@@]7(O)[C@H]6CC[C@@H]5C4)OC3C)OC2C)CC(O)C1O` (some centres not stated), the result was inactive.
